Data taken from the supplement of paper PMC6555819.

Assays:
Assay in all cases: PBM binding z-score (relative to random genomic background probes); higher = stronger binding; sequences stand for … in GC…GCGATTGACAGCGTAGAATGAAGG
[1] = test system: FXR:RXRa (NR concentration 270 nM, RXRa partner concentration 90 nM)
In short: (§1)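 Probes were double-stranded and carried 34-nt variable regions with direct-repeat seeds, single-nucleotide variants, half-site ablations and random human genomic background sequences, printed on custom Agilent 4×180K protein-binding microarrays. Arrays were incubated 1 h with ligand-free nuclear receptor dimers in PBS pH 7.4, 2% milk, 0.02% Triton X-100, 1 mM DTT, 0.2 mg/mL BSA and 0.4 mg/ml salmon testes DNA. Antibodies against each partner (one per run) detected binding, and scanned fluorescence was regression-normalized. Binding z-scores use the random background probes as reference.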

[2] = test system: LXRa:RXRa (NR concentration 270 nM, RXRa partner concentration 90 nM)
In short: as §1

[3] = test system: LXRa homodimer (NR concentration 270 nM)
In short: as §1

[4] = test system: LXRb:RXRa (NR concentration 270 nM, RXRa partner concentration 90 nM)
In short: as §1

[5] = test system: LXRb homodimer (NR concentration 270 nM)
In short: as §1

[6] = test system: PPARa:RXRa (NR concentration 270 nM, RXRa partner concentration 90 nM)
In short: as §1

[7] = test system: PPARg:RXRa (NR concentration 180 nM, RXRa partner concentration 90 nM)
In short: as §1

[8] = test system: PPARg:RXRa 270nM:90nM, anti-RXR (NR concentration 270 nM, RXRa partner concentration 90 nM)
In short: as §1

[9] = test system: PPARg:RXRa 30nM:10nM, anti-RXR (NR concentration 30 nM, RXRa partner concentration 10 nM)
In short: as §1

[10] = test system: PPARg:RXRa 90nM:30nM, anti-RXR (NR concentration 90 nM, RXRa partner concentration 30 nM)
In short: as §1

[11] = test system: PPARg:RXRa DBDmut IVT, anti-RXR (DBD mutation: RXRa K156A/R161A, NR concentration 270 nM, RXRa partner concentration 90 nM)
In short: as §1

[12] = test system: PPARg:RXRa IVT, anti-PPARg (NR concentration 270 nM, RXRa partner concentration 90 nM)
In short: as §1

[13] = test system: PPARg DBDmut:RXRa IVT, anti-PPARg (DBD mutation: PPARg1 K132A/R137A, NR concentration 270 nM, RXRa partner concentration 90 nM)
In short: as §1

[14] = test system: PPARg DBDmut IVT, anti-PPARg (DBD mutation: PPARg1 K132A/R137A, NR concentration 270 nM)
In short: as §1

[15] = test system: PPARg homodimer (NR concentration 180 nM)
In short: as §1

[16] = test system: PXR:RXRa (NR concentration 270 nM, RXRa partner concentration 90 nM)
In short: as §1

[17] = test system: PXR homodimer (NR concentration 270 nM)
In short: as §1

[18] = test system: RARa:RXR (NR concentration 270 nM, RXRa partner concentration 90 nM)
In short: as §1

[19] = test system: RARa homodimer (NR concentration 270 nM)
In short: as §1

[20] = test system: RARb:RXRa (NR concentration 270 nM, RXRa partner concentration 90 nM)
In short: as §1

Sequence | PBM binding z-score [1] | PBM binding z-score [2] | PBM binding z-score [3] | PBM binding z-score [4] | PBM binding z-score [5] | PBM binding z-score [6] | PBM binding z-score [7] | PBM binding z-score [8] | PBM binding z-score [9] | PBM binding z-score [10] | PBM binding z-score [11] | PBM binding z-score [12] | PBM binding z-score [13] | PBM binding z-score [14] | PBM binding z-score [15] | PBM binding z-score [16] | PBM binding z-score [17] | PBM binding z-score [18] | PBM binding z-score [19] | PBM binding z-score [20]
AGTCAAAGTTCAAGACGAGGTAACGTAAAGCACG | 6.21 | 5.72 | 2.72 | 3.19 | 0.519 | 4.72 | 6.2 | 6.17 | 3.81 | 5.35 | 0.127 | 2.85 | 1.37 | 1.3 | 3.22 | 4.49 | 2.5 | 4.02 | 1.38 | 4.84
CCGACTGGGGCAGAACGGTTACCATACCATCCGG | -0.431 | -0.676 | -0.691 | -0.711 | -1.24 | -0.574 | 0.748 | -0.447 | -0.36 | -1.03 | 1.2 | 0.551 | -1.28 | -1.18 | -0.513 | -0.96 | -0.492 | -0.872 | -0.367 | 0.227
TGTCAAAATTCAAAGGTAACGTAAGTATCCACAC | 0.567 | 0.663 | -0.00824 | 0.809 | 0.161 | 1.13 | 0.99 | 1.47 | 0.972 | 1.39 | -0.0151 | 1.31 | 0.599 | 1.21 | 0.821 | 0.362 | 0.426 | 1.04 | 0.683 | 0.953
